According to PubChem BioAssay (NCATS):
Inconclusive results are not listed. Active and inactive are the calls of the source. Calls follow the shape of the dose curve; as a rule, active = well fitted curve in the direction sought with a large enough effect; inconclusive = small, poorly fitted or top-dose-only effect, or another doubt; inactive = no such curve, though single readings can be large; an effect the other way counts as inactive or inconclusive.

Legend:
[1] = target: Glutathione peroxidase 1 (Homo sapiens) (UniProt P07203); experiment: Primary qHTS Assay for Inhibitors of Recombinant Selenoprotein Glutathione Peroxidase 1 (GPX1) (AID 1845191); also: nearly all actives have a fitted effect of over 65% in size
Sequence of Glutathione peroxidase 1 (Homo sapiens) (P07203 whole entry, looked up): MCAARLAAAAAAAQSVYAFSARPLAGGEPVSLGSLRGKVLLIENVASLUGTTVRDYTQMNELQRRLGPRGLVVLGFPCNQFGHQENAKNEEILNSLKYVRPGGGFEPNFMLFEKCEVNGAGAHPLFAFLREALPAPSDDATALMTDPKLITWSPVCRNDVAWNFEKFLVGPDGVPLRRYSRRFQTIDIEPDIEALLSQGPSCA
How it was run: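 10 nM GPX1 + cpd, 30 min RT; start w/ 1 mM GSH, 0.5 mM cumene hydroperoxide, 0.5 mM NADPH, 100 nM GR, 0.01% BSA; buffer 50 mM Tris-HCl pH 7.5, 2 mM EDTA, 150 mM NaCl; Fl 340/450, 0 & 15 min.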

[2] = target: Phospholipid hydroperoxide glutathione peroxidase GPX4 (Homo sapiens) (UniProt P36969); experiment: Primary qHTS Assay for Inhibitors of Recombinant Selenoprotein Glutathione Peroxidase 4 (GPX4) (AID 1845192); also: nearly all actives have a fitted effect of over 65% in size
Sequence of Phospholipid hydroperoxide glutathione peroxidase GPX4 (Homo sapiens) (P36969 whole entry, looked up): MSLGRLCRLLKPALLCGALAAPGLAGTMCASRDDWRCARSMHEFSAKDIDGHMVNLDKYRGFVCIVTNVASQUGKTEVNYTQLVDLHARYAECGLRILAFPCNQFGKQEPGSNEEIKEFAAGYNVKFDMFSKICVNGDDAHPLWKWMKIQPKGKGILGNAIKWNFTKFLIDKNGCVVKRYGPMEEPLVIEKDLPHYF
How it was run: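 NADPH consumption, followed by fluorescence at 340/450 nm between 0 and 15 min, reports GPX4 activity via coupled glutathione reductase (100 nM). Enzyme 200 nM was pre-exposed to compound 30 min; 0.5 mM cumene hydroperoxide and 1 mM GSH served as substrates.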

[3] = target: Luciferin 4-monooxygenase (Photinus pyralis) (UniProt P08659); experiment: Primary firefly luciferase (FLuc) qHTS assay for identification of artifact compounds. (AID 1845220); also: nearly all actives have a fitted effect of over 60% in size
How it was run: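 FLuc 10 nM; luciferin 10 uM; ATP 10 uM; Tris-acetate pH 7.6, Mg-acetate 10 mM; 15 min RT preincubation; 5 min reaction; luminescence.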

[4] = Primary fluorescence-based thiol-reactive (MSTI) qHTS assay for identification of artifact compounds. (AID 1845221); also: nearly all actives have a fitted effect of over 65% in size; also: potency is read from the fitted curve at half-maximal effect
How it was run: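 Probe: MSTI 4 uM, PBS pH 7.4, 2% DMSO. Incubation 1 h, RT, light-protected. Readout fluorescence 525/598 nm.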

[5] = test system: Nanoluciferase (engineered Oplophorus gracilirostris luciferase); experiment: Primary Nanoluciferase (NLuc) qHTS assay for identification of artifact compounds. (AID 1845222);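 also: NLuc secreted into diluted conditioned medium of S16 cells; series mostly up to about 54 µM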
How it was run: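 NLuc from S16 cell medium (1:55) plus test compounds, 15 min, room temperature. Luminescence after Nano-Glo (1:100) addition, 5 min.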

Measured: Potency

CC(O)C(O)/C=C/C=C/C(=O)O[C@@H]1C=C2COC(=O)[C@]2(O)[C@@]2(C)CCCC(C)(C)C12 (stereo not given in full)
inactive: [1] | [2] | [3] | [4] | [5]

COc1ccc(/C=C/C(=O)O[C@H]2[C@@H]3C=CO[C@@H](O[C@@H]4O[C@H](CO)[C@@H](O)[C@H](O)[C@H]4O)[C@@H]3[C@@]3(CO)O[C@@H]23)cc1O
active: [4] 11.6 µM
inactive: [1] | [2] | [3] | [5]

CC(C)(O)c1ccc2c(c1)C(O)CC1C(C)(C(=O)O)CCCC21C (stereo not given)
inactive: [1] | [2] | [3] | [4] | [5]

CC1CCC2C(C)(C)CC(C)(CO)C2(O)C1C(=O)O (stereo not given)
inactive: [1] | [2] | [3] | [4] | [5]
